Reference: PubChem BioAssay (NCATS)
Values joined by “and” are separate entries in the source; they are usually repeats but may differ in a detail not shown here. Identical values can stand only once. Inconclusive results are not listed. Active and inactive are the calls of the source. Unless noted, the call rests on the fitted dose curve; in most records, active means well fitted curve in the direction sought with a large enough effect; inconclusive means small, poorly fitted or top-dose-only effect, or another doubt; inactive means no such curve, though single readings can be large; an effect the other way counts as inactive or inconclusive.

How the values were obtained:
[1] = target: Arylsulfatase A (Homo sapiens) (UniProt P15289); assay: qHTS screen for enhancers of Arylsulfatase A (ASA1): LOPAC Validation Assay (AID 720538)
In short: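 SV40-transformed fibroblasts from an MLD patient (ASA-I179S) were treated with compound for 48 h at 37 C. They were then lysed with 0.5 mM pNCS substrate (final) for 14 h at room temperature and stopped with NaOH; signal read by fluorescence (Ex 525/Em 598 nm), with increase denoting enhanced activity.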

[2] = qHTS for compounds that reverse cellular toxicity of Amyloid beta (A-beta) peptide in yeast: LOPAC Validation Assay (AID 720559);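 further: plate controls were DMSO for no effect and equimolar ferric chloride plus clioquinol rescue for full effect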
In short: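 Yeast expressing toxic A-beta grown with pinned compounds at 30 C for 48 hr. Growth measured as absorbance at 600 nm; data normalized to DMSO and to an equimolar FeCl3/clioquinol mixture as positive control.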

[3] = qHTS for Activators of Parkin Expression: LOPAC Validation Assay (NLuc Reporter) (AID 720572;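 further: 0% = DMSO and 100% = positive control compound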)
In short: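 Neuronal cells with a Parkin promoter-driven FLuc/NLuc coincidence reporter were treated 24 h at 37 C in 7-point dose response (LOPAC). NLuc luminescence read after FLuc; signals normalized to DMSO and positive control (100%).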

[4] = qHTS for Activators of Parkin Expression: LOPAC Validation Assay (FLuc Reporter) (AID 720573;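 further: 0% = DMSO and 100% = positive control compounds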)
In short: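 Neuronal cell line stably expressing FLuc/NLuc coincidence reporter under the Parkin promoter, 1,500 cells/well, dosed 24 h after seeding in 7-point series for 24 h at 37 C. FLuc luminescence read; normalized to DMSO and positive control (100%).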

[5] = target: T1, Hexokinase-4 (Homo sapiens) + Glucokinase regulatory protein (Homo sapiens) (UniProt P35557+Q14397); assay: qHTS assay for inhibitors of recombinant human GCK-GKRP interaction: Diaphorase-coupled assay (AID 743205)
In short: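 Compounds pre-incubated 20 min with substrate, then 10 nM GST-GCK with 10 nM FLAG-GKRP added. GCK activity coupled via G6PDH and diaphorase to resorufin (5 mM glucose, 0.4 mM ATP, 0.15 mM NADP+, pH 7.6), read kinetically over 30 minutes at Ex 525/Em 590 nm.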

[6] = target: T1, Hexokinase-4 (Homo sapiens) + Glucokinase regulatory protein (Homo sapiens); assay: qHTS assay for inhibitors of recombinant human GCK-GKRP interaction: ADP-Glo assay (AID 743206);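 further: plate controls were DMSO plus enzyme for no effect and no enzyme for full effect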
In short: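 GST-GCK and FLAG-GKRP (15 nM each in the dispensed mix, with 2 uM S6P) react with 0.4 mM ATP and 5 mM glucose (final) in Hepes pH 7.6 for 60 min at room temperature. ADP is measured by ADP-Glo luminescence.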

[7] = target: T1, Hexokinase-4 (Homo sapiens) + Glucokinase regulatory protein (Homo sapiens); assay: qHTS assay for inhibitors of recombinant human GCK-GKRP interaction: HTRF assay (AID 743207);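 further: 0% = DMSO with GCK present and -100% = DMSO wells lacking GCK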
In short: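 HTRF binding of 5 nM GST-GCK and 5 nM FLAG-GKRP with 2 uM S6P in pH 7.1 Hepes buffer (MgCl2, KCl, DTT, Tween 20, BSA). Anti-FLAG XL665 and anti-GST donor added, 60 min at room temperature; 665/615 nm read, normalized to with- and without-GCK controls.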

[8] = qHTS Assay for Identifying Gametocytocidal Compounds (AID 743244); further: potency means the concentration at half of the fitted maximal effect;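 on max response: on the % scale 0 is the no-effect control and ±100 the full control effect; actives lower the fluorescent signal which means gametocytes are killed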; settings: P. falciparum 3D7 stage III-V gametocytes, alamarBlue, 72 h; max response: stronger effect = lower value
In short: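 3D7 gametocytes, stages III–V, 20,000/well; cpd 72 h, 37 °C/5% CO2; + alamarBlue 24 h; fluor. Ex 525/Em 598.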

[9] = qHTS profiling of the MIPE4 collection as inhibitors of Plasmodium falciparum (3D7) proliferation (AID 743344; call rule not given here;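 further: scaled between DMSO vehicle wells and 0.29 µM artemisinin as full inhibition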); settings: P. falciparum 3D7 in erythrocytes, SYBR Green DNA fluorescence, 72 h; at 28.5 µM (top of the series) unless noted
In short: (§1)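 Erythrocytes infected with P. falciparum (0.3% parasitemia, 2.5% hematocrit) incubated with compounds 72 h at 37 C, 5% CO2. Lysis with saponin/Triton buffer containing SYBR Green I, overnight at room temperature in the dark; DNA fluorescence (485/535 nm) normalised to 0.29 uM artemisinin and DMSO.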

[10] = qHTS profiling of the MIPE4 collection as inhibitors of Plasmodium falciparum (DD2) proliferation (AID 743345; call rule not given here); settings: P. falciparum Dd2 in erythrocytes, SYBR Green DNA, 72 h; at 28.5 µM (top of the series) unless noted
In short: as §1

[11] = qHTS profiling of the MIPE4 collection as inhibitors of Plasmodium falciparum (DD2) proliferation (Rep 2) (AID 743346; call rule not given here); settings: P. falciparum Dd2 in erythrocytes, SYBR Green DNA, 72 h; at 28.5 µM (top of the series) unless noted
In short: as §1

[12] = qHTS profiling of the MIPE4 collection as inhibitors of Plasmodium falciparum (HB3) proliferation (AID 743347; call rule not given here;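 further: plate controls were DMSO vehicle wells for no effect and artemisinin wells for full effect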); settings: P. falciparum HB3 in erythrocytes, SYBR Green DNA, 72 h; at 28.5 µM (top of the series) unless noted
In short: as §1

[13] = qHTS assay for small molecule agonists of the antioxidant response element (ARE) signaling pathway measured by Nrf2-dependant transcriptional activity (AID 720636; active means well fitted curve in the direction sought with a large enough effect in the repeat runs; an effect the other way counts as inactive or inconclusive; further: % of control where 0% means no effect)
In short: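 Quantitative HTS format in HepG2 cells stably expressing an ARE-luciferase reporter; 16 hr compound treatment at 37 C, luciferase signal detected with ONE-Glo.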

[14] = qHTS assay for small molecule agonists of the antioxidant response element (ARE) signaling pathway measured by Nrf2-dependant transcriptional activity - cell viability counter screen (AID 720653; active means well fitted curve in the direction sought with a large enough effect in the repeat runs; an effect the other way counts as inactive or inconclusive; further: on the % scale 0 is the no-effect control and ±100 the full control effect); settings: ARE-bla HepG2 viability, CellTiter-Glo ATP luminescence, 16 h; max response: stronger effect = lower value
In short: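 ARE-bla HepG2 cells treated with compounds for 16 h at 37C; this counter screen measures viability as intracellular ATP by CellTiter-Glo luminescence after 30 min at room temperature.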

[15] = qHTS assay for cell viability of HEK293 cells (AID 743288); settings: ATP luminescence (CellTiter-Glo), 18 h; max response: stronger effect = lower value; further: on the % scale 0 is the no-effect control and ±100 the full control effect; nearly all actives have a fitted effect of over 50% in size
In short: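 Parental HEK293 cells, 2,000 per well, preincubated at least 5 h at 37 C, then exposed to compounds in DMSO for 18 h at 37 C. Viability by CellTiter-Glo ATP luminescence after 30 min at room temperature.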

[16] = qHTS assay for cell viability of the p53RE-bla HCT-116 cell line (AID 743292); further: nearly all actives have a fitted effect of over 55% in size; further: potency means the concentration at half of the fitted maximal effect
In short: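 Viability of compound-treated p53RE-bla HCT-116 cells is taken from ATP-dependent luciferase luminescence. Treatment lasts 16 h at 37 C after a 5 h settling period; detection follows 30 min at room temperature.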

T1 sequence (P35557 whole entry, looked up): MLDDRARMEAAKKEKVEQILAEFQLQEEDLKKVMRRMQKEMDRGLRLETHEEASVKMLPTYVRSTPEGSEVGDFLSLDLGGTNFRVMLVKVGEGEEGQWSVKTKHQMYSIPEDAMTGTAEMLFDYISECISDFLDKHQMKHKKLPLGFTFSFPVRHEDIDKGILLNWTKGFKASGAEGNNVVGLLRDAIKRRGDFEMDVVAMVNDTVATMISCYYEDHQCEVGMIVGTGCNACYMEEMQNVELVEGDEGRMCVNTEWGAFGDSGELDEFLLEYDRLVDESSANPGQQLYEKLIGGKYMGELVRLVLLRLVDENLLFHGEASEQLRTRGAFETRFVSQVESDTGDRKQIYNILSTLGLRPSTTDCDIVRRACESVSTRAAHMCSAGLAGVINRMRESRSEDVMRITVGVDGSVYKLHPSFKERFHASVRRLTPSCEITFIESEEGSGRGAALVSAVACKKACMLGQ
T1 sequence (Q14397 whole entry, looked up): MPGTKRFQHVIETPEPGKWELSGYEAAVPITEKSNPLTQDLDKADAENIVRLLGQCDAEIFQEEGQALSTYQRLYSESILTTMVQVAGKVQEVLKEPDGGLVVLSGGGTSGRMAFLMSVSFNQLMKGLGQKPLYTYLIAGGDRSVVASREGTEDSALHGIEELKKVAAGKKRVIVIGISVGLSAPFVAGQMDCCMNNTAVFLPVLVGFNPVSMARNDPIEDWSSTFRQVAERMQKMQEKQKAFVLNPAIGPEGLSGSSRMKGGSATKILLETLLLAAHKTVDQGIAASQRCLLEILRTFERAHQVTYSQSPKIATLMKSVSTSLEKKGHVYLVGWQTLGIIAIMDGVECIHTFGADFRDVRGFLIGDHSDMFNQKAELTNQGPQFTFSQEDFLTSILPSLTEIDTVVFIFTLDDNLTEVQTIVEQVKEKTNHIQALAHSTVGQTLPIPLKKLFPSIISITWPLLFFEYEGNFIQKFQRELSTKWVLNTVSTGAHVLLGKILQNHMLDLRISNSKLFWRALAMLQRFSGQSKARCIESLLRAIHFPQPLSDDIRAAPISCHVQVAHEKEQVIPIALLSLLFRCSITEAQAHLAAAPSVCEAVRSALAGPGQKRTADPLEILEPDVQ
Arylsulfatase A (Homo sapiens), sequence (P15289 whole entry, looked up): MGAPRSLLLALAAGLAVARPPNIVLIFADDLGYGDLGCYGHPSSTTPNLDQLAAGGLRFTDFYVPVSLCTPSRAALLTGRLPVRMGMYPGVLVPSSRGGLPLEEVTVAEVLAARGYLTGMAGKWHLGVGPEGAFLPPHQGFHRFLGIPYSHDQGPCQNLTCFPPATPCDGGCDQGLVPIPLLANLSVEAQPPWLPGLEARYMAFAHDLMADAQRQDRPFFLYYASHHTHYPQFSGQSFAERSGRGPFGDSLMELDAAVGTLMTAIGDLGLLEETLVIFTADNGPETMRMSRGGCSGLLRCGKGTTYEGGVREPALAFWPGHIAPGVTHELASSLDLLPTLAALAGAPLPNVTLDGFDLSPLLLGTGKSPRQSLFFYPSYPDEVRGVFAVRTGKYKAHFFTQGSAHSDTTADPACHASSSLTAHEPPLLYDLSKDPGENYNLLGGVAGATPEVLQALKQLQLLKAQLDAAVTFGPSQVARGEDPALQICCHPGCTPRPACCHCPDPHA

In the case of `CN1C[C@H](CNC(=O)OCc2ccccc2)C[C@@H]2c3cccc4c3c(cn4C)C[C@H]21`, the Potency [1] is reported as “inactive”, the outcome [2] is reported as “inactive” and the outcome [3] is reported as “inactive”. The outcome [4] was “inactive”, the outcome [5] was “inactive” and the outcome [6] was “inactive”. For the same compound, the outcome [7] was “inactive” and the max response [8] was -4.3% (inactive).

In the case of `Cc1c(OCC(F)(F)F)ccnc1CS(=O)c1nc2ccccc2[nH]1` (configuration not stated), the outcome [2] is reported as “inactive”, the max response [8] is reported as 1.82% (inactive) and the parasite growth, % of DMSO control [9] is reported as 56.6%. The parasite growth remaining, % of DMSO control (lower = more inhibition) [10] was 83.1%, the parasite growth, % of control (lower = inhibition) [11] was 42.1% and the growth, % of control [12] was 50.8%.

With `O=c1oc2ccccc2c(O)c1C(CC(O)c1ccc(-c2ccc(Br)cc2)cc1)c1ccccc1` (configuration not stated) the Potency [13] was “inactive”, the max response [14] was -8.71% (inactive) and the max response [8] was -15.4% (inactive). The max response [15] was -5.59% (inactive) and the Potency [16] was 31.6 µM (active).

For `Clc1ccc(COC(Cn2ccnc2)c2ccc(Cl)cc2Cl)cc1` (configuration not stated), the Potency [13] was “inactive”, the max response [14] was -7.45% (inactive) and the Potency [8] was 10 µM (active). For the same compound, the max response [15] was -21% (inactive).

For `COc1ccc(C(CN(C)C)C2(O)CCCCC2)cc1` (configuration not stated), the outcome [2] was “inactive”, the outcome [3] was “inactive” and the outcome [4] was “inactive”. For the same compound, the outcome [5] was “inactive”, the outcome [6] was “inactive” and the outcome [7] was “inactive”. For the same compound, the max response [8] was 4.64% (inactive) and 5.5% (inactive), the parasite growth, % of DMSO control [9] was 21.1% and the parasite growth remaining, % of DMSO control (lower = more inhibition) [10] was 58.9%. The parasite growth, % of control (lower = inhibition) [11] was 42.9% and the growth, % of control [12] was 60.2%.

With `CC(C)(C)CC(C)(C)c1ccc(O)cc1` the Potency [13] was “inactive”, the max response [14] was -9.38% (inactive) and the max response [8] was -7.21% (inactive) and 8.2% (inactive). The max response [15] was -15.6% (inactive) and the Potency [16] was “inactive”.

In the case of `N#CC(C#N)=Cc1ccc(O)c(O)c1`, the Potency [1] is reported as “inactive”, the outcome [2] is reported as “inactive” and the outcome [5] is reported as “inactive”. For the same compound, the outcome [6] was “inactive”, the outcome [7] was “inactive” and the max response [8] was 25.4% (inactive).

In the case of `C#CCOC(C(=O)OCCN(C)C)(c1ccccc1)c1ccccc1`, the max response [8] is reported as -0.509% (inactive).

In the case of `N[C@@H]1C[C@H]1c1ccccc1`, the max response [8] is reported as 21.9% (inactive).

For `O=[N+]([O-])c1cc([As](=O)(O)O)ccc1O`, the Potency [8] was 3.98 µM (active).

In the case of `Cc1ccc2c(n1)Oc1ccc(C(C)C(=O)OCC(=O)N(C)C)cc1C2` (configuration not stated), the max response [8] is reported as 42.6% (inactive) and 2.17% (inactive).

With `CN(C)C(=O)C(CCN1CCC(O)(c2ccc(Cl)cc2)CC1)(c1ccccc1)c1ccccc1` the Potency [8] was 11.2 µM (active) and 1.26 µM (active).

In the case of `CN1C(=S)CN=C(c2ccccc2)c2cc(Cl)ccc21`, the max response [8] is reported as -6.22% (inactive).

With `C=C1CC[C@@]2(O)[C@H]3Cc4ccc(O)c5c4[C@@]2(CCN3CC2CC2)[C@H]1O5` the max response [8] was 7.59% (inactive).

With `CC(COc1ccccc1)N(CCCl)Cc1ccccc1` (configuration not stated) the max response [14] was -12.5% (inactive), the max response [8] was 3.46% (inactive) and the growth, % of control [12] was 91.2%.

In the case of `O=C(NC(O)C(Cl)(Cl)Cl)NC(O)C(Cl)(Cl)Cl` (configuration not stated), the max response [8] is reported as -4.63% (inactive).

In the case of `NCCc1cc(O)c(O)cc1O`, the max response [8] is reported as 0.974% (inactive).

In the case of `CCC(C(N)=O)N1CCCC1=O` (configuration not stated), the max response [8] is reported as -7.9% (inactive).

For `CCN(CC)CCN1C(=O)CN=C(c2ccccc2F)c2cc(Cl)ccc21`, the max response [8] was 9.52% (inactive).

With `CC1OC(C)OC(C)O1` (configuration not stated) the max response [8] was -0.681% (inactive) and 11.3% (inactive).

For `CCOC(=O)C1(c2ccccc2)CCN(CCC(C#N)(c2ccccc2)c2ccccc2)CC1`, the max response [8] was 18.9% (inactive) and -7.07% (inactive).

With `OCCN1CCN(CCCN2c3ccccc3Sc3ccc(C(F)(F)F)cc32)CC1` the Potency [8] was 11.2 µM (active).

In the case of `O=C(O)c1ccc2[nH]cc(CCCCN3CC=C(c4ccccc4)CC3)c2c1`, the max response [8] is reported as -6.11% (inactive).

With `CCCC1CCCCN1` (configuration not stated) the max response [8] was -2.88% (inactive).

With `FC(F)(F)c1cccc(C2=CCN(CCc3ccc4ccccc4c3)CC2)c1` the max response [8] was 11.8% (inactive).

In the case of `CC(C)(C)NCC(O)c1cc(Cl)c(N)c(Cl)c1` (configuration not stated), the max response [8] is reported as -5.19% (inactive).

With `CC(C)=CC1C(C(=O)OCc2cccc(Oc3ccccc3)c2)C1(C)C` (configuration not stated) the max response [8] was 5.27% (inactive).

For `C=C1C[C@@H]2[C@H](CC[C@]3(C)C(=O)CC[C@@H]23)[C@@]2(C)C=CC(=O)C=C12`, the max response [8] was -0.643% (inactive).

For `CC[N+](CC)(CC)CC`, the max response [8] was -4.6% (inactive) and 7.33% (inactive).

With `Clc1ccc(CCC(Cn2ccnc2)Sc2c(Cl)cccc2Cl)cc1` (configuration not stated) the Potency [8] was 7.94 µM (active).

With `N[C@@H](Cc1ccc(Oc2cc(I)c(O)c(I)c2)c(I)c1)C(=O)O` the max response [8] was -7.97% (inactive).

For `CC[N+]1(C)CCCC(OC(=O)C(O)(c2ccccc2)c2ccccc2)C1` (configuration not stated), the max response [8] was -8.23% (inactive).
